Structures are written as SMILES. For some assays here: Entries with a potency or affinity are not part of this list.

One test deals with T1, Ubiquitin-activating enzyme e1, putative (Leishmania donovani (strain BPK282A1)) (UniProt E9BSI1).
T1 sequence (whole entry): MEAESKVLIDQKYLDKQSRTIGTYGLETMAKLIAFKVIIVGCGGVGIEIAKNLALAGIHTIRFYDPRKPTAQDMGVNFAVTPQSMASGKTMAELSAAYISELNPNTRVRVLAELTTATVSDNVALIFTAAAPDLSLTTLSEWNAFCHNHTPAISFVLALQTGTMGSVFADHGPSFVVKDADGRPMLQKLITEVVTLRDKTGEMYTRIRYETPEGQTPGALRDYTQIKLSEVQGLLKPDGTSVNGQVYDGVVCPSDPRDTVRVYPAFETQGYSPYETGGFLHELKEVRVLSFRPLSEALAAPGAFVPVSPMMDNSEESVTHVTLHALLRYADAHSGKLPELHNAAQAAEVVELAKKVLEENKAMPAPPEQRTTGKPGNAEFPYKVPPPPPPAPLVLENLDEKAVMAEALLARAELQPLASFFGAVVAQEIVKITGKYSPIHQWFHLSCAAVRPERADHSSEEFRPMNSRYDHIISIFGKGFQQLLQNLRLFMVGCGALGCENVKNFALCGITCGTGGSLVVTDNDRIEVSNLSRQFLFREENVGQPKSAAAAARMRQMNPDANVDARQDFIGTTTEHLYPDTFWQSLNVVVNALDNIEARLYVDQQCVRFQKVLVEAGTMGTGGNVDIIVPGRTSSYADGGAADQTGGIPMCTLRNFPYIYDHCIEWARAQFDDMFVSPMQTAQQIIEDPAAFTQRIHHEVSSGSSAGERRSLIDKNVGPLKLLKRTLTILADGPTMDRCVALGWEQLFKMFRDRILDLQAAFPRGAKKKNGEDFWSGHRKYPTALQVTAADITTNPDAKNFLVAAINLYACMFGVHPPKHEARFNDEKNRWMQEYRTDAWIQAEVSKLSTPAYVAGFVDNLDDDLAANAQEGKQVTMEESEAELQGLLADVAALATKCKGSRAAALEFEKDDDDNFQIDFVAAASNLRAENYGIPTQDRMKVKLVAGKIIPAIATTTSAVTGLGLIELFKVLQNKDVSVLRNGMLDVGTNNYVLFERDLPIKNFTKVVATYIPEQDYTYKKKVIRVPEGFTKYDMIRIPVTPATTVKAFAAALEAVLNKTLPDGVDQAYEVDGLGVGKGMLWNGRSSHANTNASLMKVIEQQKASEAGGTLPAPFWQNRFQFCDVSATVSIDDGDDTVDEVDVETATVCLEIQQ
Nature of the test: Leishmania donovani Ubiquitin Activating Enzyme (LdE1). It is filed as functional. On the set-up: scale not given: direction of the effect not stated beside the values. The following applies: 30 µM.
Consider `COCCc1ncc(CN2CCC(Oc3ccccc3C)CC2)cn1`, for which the Percent Effect is 17.3%.
Still for that read-out and setting: then `COCCCN1CC2(CCCCN2C(=O)c2ccsc2)CC1=O` (stereo not given), with 3.9%; and `CCc1nc(C2CCCN2CCn2cncn2)no1` (stereo not given), with 5.2%; and `O=C(NCCOc1ccc(Cl)cc1)N1CCS(=O)(=O)CC1`, with 5.13%.
Still for that read-out and setting: then `COC(=O)CC(c1ccccc1)c1oc(C)cc(=O)c1O` (stereo not given), with 0%; and `COc1ncccc1CNC(=O)c1cccc(C)n1`, with 23.1%; and `CC(C)CN(Cc1nc2c(cnn2C)c(=O)[nH]1)C(C)C`, with 10.3%.
In the case of `CC(C)C(=O)N1CCC2(CCCN(CCOc3ccccc3)C2)C1` (stereo not given), the Percent Effect turned out to be 1.3%.
Turning to `Cc1ccc(-c2nc(CCNC(=O)NC3CCN(C)CC3)co2)cc1`, the Percent Effect was found to be 8%.
On to `COc1ccc(CNCc2ccnc(N3CCCCC3)c2)cc1OC`, for which the Percent Effect was -2.56%.
Same read-out and setting: then `COc1ccc(CC(=O)N2C[C@@H]3COC[C@]3(CN(C)C)C2)cc1`, with -42.9%; and `CC(=O)N1N=C(c2ccccc2)OC1C(=O)NCCc1cccc(Cl)c1` (stereo not given), with 6.67%; and `Cc1cnn(CC2CN(CC(=O)N(C)Cc3cccs3)CCO2)c1` (stereo not given), with 5.33%.
The same measure, in the same setting: then `O=C(CC1CCCC1)N1C[C@@H]2CCN(c3cccnc3)C[C@@H]2C1`, with 3.9%; and `COc1ccc(CN2CCC3(CC(Nc4ccncn4)C3)C2)c(OC)c1` (stereo not given), with 9.33%.
On the same count and under the same terms, then `Cc1nn(C)c(N(C)C)c1CNCCNS(C)(=O)=O`, with 10.3%.
Turning to `Cc1cc(-c2nn(C)c(Cl)c2CN2Cc3ccccc3C(O)C2)no1` (stereo not given), the Percent Effect turned out to be 24.3%.
Same read-out and setting: then `CCc1nnc(CN2CCCC(c3cc(C(F)(F)F)[nH]n3)C2)o1` (stereo not given), with 0%; and `CC[C@@H]1N(Cc2ccsc2)CCC[C@]12CCC(=O)N2CCOC`, with 19.5%; and `CC(c1nc(C2CC2)no1)N1CCN(Cc2ccsc2)CC1` (stereo not given), with 2.56%.
The same measure, in the same setting: the value for `COc1cccc(OC)c1C(=O)N1CCN(c2ccccc2F)CC1` was 12%; that for `O=C(NCC1CC1)C1=NOC2(CCN(S(=O)(=O)c3cccs3)C2)C1` (stereo not given) was -3.9%.
With `Cc1ncc(S(C)(=O)=O)c(C2CCCNC2)n1` (stereo not given), the Percent Effect was determined as 2.7%.
Still for that read-out and setting: then `O=C(NCCc1cccnc1)N1CCCC1c1ccsc1` (stereo not given), with 17.9%; and `CNC(=O)[C@@H]1C[C@H]2CN(Cc3ccco3)C[C@H]2N1C`, with -27.3%.
Same read-out and setting: then `Cc1ccc(Oc2ccc(NC(=O)NCC3CCOC3)cn2)cc1C` (stereo not given), with 10.3%.
Turning to `O=C(Cc1n[nH]c2ccccc12)N1CCC(Nc2cccnn2)CC1`, the Percent Effect came out at 10.4%.
Turning to `Cc1cc(C2CCCN(C(=O)c3c(C)nn4cccnc34)C2)n[nH]1` (stereo not given), the Percent Effect was determined as 8%.
On the same count and under the same terms, then `CC(C)c1nc(C2CCCN2CC(=O)Nc2nncs2)no1` (stereo not given), with 16%.
Same read-out and setting: then `CCn1ccnc1CN1CCN(CC(O)c2ccccc2)CC1` (stereo not given), with 2.56%; and `CO[C@@H]1CCN(C(=O)c2ccccn2)[C@H]1Cc1ccccc1`, with 19.5%.
On the same count and under the same terms, the value for `Cc1noc(C(C)C)c1C(=O)NCCN1CCCCCC1=O` was 20.8%; that for `Cc1noc(C)c1CC(=O)OCC(=O)N1CCc2sccc2C1` was 18.7%.
On to `COCc1nc(C(=O)N2CCCC(n3cccn3)C2)cs1` (stereo not given), for which the Percent Effect was determined as 13%.
Take `COCCN1CCCN(C(=O)NC(C)Cn2ccnc2)CC1` (stereo not given): the Percent Effect amounted to 13%.
On to `CC(C)(C)n1ncc2c1NC(=O)CC2c1ccsc1` (stereo not given), for which the Percent Effect is 2.7%.
Still for that read-out and setting: then `O=C(NCCO)c1ccn(-c2ccc3ccccn23)n1`, with -32.5%; and `COc1ncccc1CNC(=O)c1cccnc1O`, with 12.8%.
Still for that read-out and setting: then `CCc1cc(O)nc(C2CCCN2C(=O)c2cc(C)no2)n1` (stereo not given), with 17.3%.
Turning to `O=C(NC[C@]1(O)CN(Cc2ccccc2F)C[C@H]1O)c1ccccn1`, the Percent Effect was found to be 12%.

The target of the next test is Sialic acid-binding Ig-like lectin 9 (Homo sapiens) (UniProt Q9Y336). Nature of the test: Hs-Siglec9 ALPHAscreen SOP 20170721. The following applies: 10 µM. Details: scale not given: direction of the effect not stated beside the values.
Chain of Sialic acid-binding Ig-like lectin 9 (Homo sapiens) (Q9Y336 whole entry): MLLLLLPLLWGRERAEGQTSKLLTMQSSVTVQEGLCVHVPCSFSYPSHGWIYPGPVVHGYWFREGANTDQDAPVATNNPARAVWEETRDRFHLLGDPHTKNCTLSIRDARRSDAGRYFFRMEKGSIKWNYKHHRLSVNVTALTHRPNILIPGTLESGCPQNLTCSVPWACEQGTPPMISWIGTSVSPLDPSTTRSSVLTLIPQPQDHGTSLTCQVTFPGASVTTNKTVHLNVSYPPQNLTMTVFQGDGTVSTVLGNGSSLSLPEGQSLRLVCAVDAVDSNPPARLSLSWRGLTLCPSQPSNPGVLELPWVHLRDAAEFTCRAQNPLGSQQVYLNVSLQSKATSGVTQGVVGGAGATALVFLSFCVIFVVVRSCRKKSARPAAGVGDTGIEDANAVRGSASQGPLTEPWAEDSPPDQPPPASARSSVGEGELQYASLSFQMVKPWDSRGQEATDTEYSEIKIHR
For `COCCc1ncc(CN2CCC(Oc3ccccc3C)CC2)cn1`, the Percent Effect came to 7.21%.
Same read-out and setting: the value for `COCCCN1CC2(CCCCN2C(=O)c2ccsc2)CC1=O` (stereo not given) was 1.99%; that for `CCc1nc(C2CCCN2CCn2cncn2)no1` (stereo not given) was 7.59%.
As for `O=C(NCCOc1ccc(Cl)cc1)N1CCS(=O)(=O)CC1`, the Percent Effect is -7.37%.
Still for that read-out and setting: the value for `COC(=O)CC(c1ccccc1)c1oc(C)cc(=O)c1O` (stereo not given) was 4.84%; that for `COc1ncccc1CNC(=O)c1cccc(C)n1` was -18.5%.
For the molecule `CC(C)CN(Cc1nc2c(cnn2C)c(=O)[nH]1)C(C)C`, the Percent Effect is -1.47%.
As to `CC(C)C(=O)N1CCC2(CCCN(CCOc3ccccc3)C2)C1` (stereo not given), the Percent Effect is -1.94%.
Still for that read-out and setting: the value for `Cc1ccc(-c2nc(CCNC(=O)NC3CCN(C)CC3)co2)cc1` was -2.04%; that for `COc1ccc(CNCc2ccnc(N3CCCCC3)c2)cc1OC` was 3.59%; that for `COc1ccc(CC(=O)N2C[C@@H]3COC[C@]3(CN(C)C)C2)cc1` was 3.29%.
The same measure, in the same setting: the value for `CC(=O)N1N=C(c2ccccc2)OC1C(=O)NCCc1cccc(Cl)c1` (stereo not given) was -6.99%.
Still for that read-out and setting: then `Cc1cnn(CC2CN(CC(=O)N(C)Cc3cccs3)CCO2)c1` (stereo not given), with -0.649%.
For `O=C(CC1CCCC1)N1C[C@@H]2CCN(c3cccnc3)C[C@@H]2C1`, the Percent Effect was determined as 3.29%.
Regarding `COc1ccc(CN2CCC3(CC(Nc4ccncn4)C3)C2)c(OC)c1` (stereo not given), the Percent Effect is 5.58%.
With `Cc1nn(C)c(N(C)C)c1CNCCNS(C)(=O)=O`, the Percent Effect was -0.784%.
On the same count and under the same terms, then `Cc1cc(-c2nn(C)c(Cl)c2CN2Cc3ccccc3C(O)C2)no1` (stereo not given), with 18.2%; and `CCc1nnc(CN2CCCC(c3cc(C(F)(F)F)[nH]n3)C2)o1` (stereo not given), with -0.304%.
With `CC[C@@H]1N(Cc2ccsc2)CCC[C@]12CCC(=O)N2CCOC`, the Percent Effect is -1.28%.
On the same count and under the same terms, then `CC(c1nc(C2CC2)no1)N1CCN(Cc2ccsc2)CC1` (stereo not given), with 2.79%.
The same measure, in the same setting: then `COc1cccc(OC)c1C(=O)N1CCN(c2ccccc2F)CC1`, with 0.141%; and `O=C(NCC1CC1)C1=NOC2(CCN(S(=O)(=O)c3cccs3)C2)C1` (stereo not given), with 6.57%; and `Cc1ncc(S(C)(=O)=O)c(C2CCCNC2)n1` (stereo not given), with 5.3%.
Still for that read-out and setting: then `O=C(NCCc1cccnc1)N1CCCC1c1ccsc1` (stereo not given), with -11.1%.
As to `CNC(=O)[C@@H]1C[C@H]2CN(Cc3ccco3)C[C@H]2N1C`, the Percent Effect was -0.86%.
Still for that read-out and setting: then `Cc1ccc(Oc2ccc(NC(=O)NCC3CCOC3)cn2)cc1C` (stereo not given), with -3.96%; and `O=C(Cc1n[nH]c2ccccc12)N1CCC(Nc2cccnn2)CC1`, with 4.16%; and `Cc1cc(C2CCCN(C(=O)c3c(C)nn4cccnc34)C2)n[nH]1` (stereo not given), with 6.1%.
Same read-out and setting: the value for `CC(C)c1nc(C2CCCN2CC(=O)Nc2nncs2)no1` (stereo not given) was 8.36%; that for `CCn1ccnc1CN1CCN(CC(O)c2ccccc2)CC1` (stereo not given) was 2.88%.
Regarding `CO[C@@H]1CCN(C(=O)c2ccccn2)[C@H]1Cc1ccccc1`, the Percent Effect was 2.27%.
Turning to `Cc1noc(C(C)C)c1C(=O)NCCN1CCCCCC1=O`, the Percent Effect stood at 3.57%.
Same read-out and setting: then `Cc1noc(C)c1CC(=O)OCC(=O)N1CCc2sccc2C1`, with 0.304%; and `COCc1nc(C(=O)N2CCCC(n3cccn3)C2)cs1` (stereo not given), with 6.57%.
The same measure, in the same setting: then `COCCN1CCCN(C(=O)NC(C)Cn2ccnc2)CC1` (stereo not given), with 12.5%.
Same read-out and setting: the value for `CC(C)(C)n1ncc2c1NC(=O)CC2c1ccsc1` (stereo not given) was -2.29%; that for `O=C(NCCO)c1ccn(-c2ccc3ccccn23)n1` was -8.91%.
`COc1ncccc1CNC(=O)c1cccnc1O`: the Percent Effect was -3.2%.
On the same count and under the same terms, then `CCc1cc(O)nc(C2CCCN2C(=O)c2cc(C)no2)n1` (stereo not given), with -12.2%; and `O=C(NC[C@]1(O)CN(Cc2ccccc2F)C[C@H]1O)c1ccccn1`, with -1.14%.

The values are drawn from ChEMBL document CHEMBL3988442, “University of Dundee, Small-Polar-MMV Screening Library” (2021).
